We go through 22 compounds from PubChem BioAssay (EPA / NIEHS).

Activity calls are given as the source filed them. The calls were made as follows: active = hit-call score of the fitted dose curve at least 0.9, where 1 is the maximum; inactive = score below 0.9.

Holding throughout (details): mRNA level, 48 h; actives raise or lower the signal
Read-out in experiment [1]: CYP3A5 (gene 1577)
Description: LTEA_HepaRG_CYP3A5: Life Technologies and Expression Analysis (LTEA) Assay for CYP3A5 using HepaRG (AID 2283493). In a few lines: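 HepaRG cells, plated 48 h then in serum-free induction medium, dosed in duplicate for 48 h with eight half-log concentrations up to 100 uM in 0.5% DMSO. Gene mRNA by Fluidigm TaqMan qRT-PCR, normalized to ACTB, GAPDH, POLR2A.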

Read-out in experiment [2]: Fatty Acid-Binding Protein 1 (FABP1), FABP1 (gene 2168)
Briefly: LTEA_HepaRG_FABP1: Life Technologies and Expression Analysis (LTEA) Assay for Fatty Acid-Binding Protein 1 (FABP1) using HepaRG (AID 2283494). An outline of the steps: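 HepaRG, 48 h post-plating switched to serum-free induction medium, then dosed 48 h (duplicate, 8 pts, ≤100 uM, 0.5% DMSO). RNA → Fluidigm TaqMan qRT-PCR, FABP1 normed to ACTB/GAPDH/POLR2A. Bidirectional curve fit vs DMSO.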

Read-out in experiment [3]: Cytochrome P450 4A22 (Homo sapiens) (UniProt Q5TCH4)
Description: LTEA_HepaRG_CYP4A22: Life Technologies and Expression Analysis (LTEA) Assay for Cytochrome P450 4A22 (CYP4A22) using HepaRG (AID 2283495). An outline of the steps:
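Cryopreserved HepaRG cells, plated and cultured 48 h, then switched to serum-free induction medium and treated 48 h (duplicates, up to 100 uM, half-log steps, 0.5% DMSO). Expression change of CYP4A22 was fitted bidirectionally against vehicle.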

Read-out in experiment [4]: Cytochrome P450 7A1 (Homo sapiens) (UniProt P22680)
Description: LTEA_HepaRG_CYP7A1: Life Technologies and Expression Analysis (LTEA) Assay for Cytochrome P450 7A1 (CYP7A1) using HepaRG (AID 2283496). In a few lines: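 HepaRG cells plated 48 h, then switched to serum-free induction medium and exposed in duplicate for 48 h to 8-point half-log series from 100 uM in 0.5% DMSO. CYP7A1 mRNA by qRT-PCR (TaqMan), normalized to ACTB/GAPDH/POLR2A; bidirectional fit versus DMSO.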

Read-out in experiment [5]: Glutathione S-Transferase (GSTA2), GSTA2 (gene 2939)
Briefly: LTEA_HepaRG_GSTA2: Life Technologies and Expression Analysis (LTEA) Assay for Glutathione S-Transferase (GSTA2) using HepaRG (AID 2283497). An outline of the steps: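 HepaRG, 48 h dosing, 8-pt half-log CRC from 100 uM, 0.5% DMSO vehicle, n=2; RNA → Fluidigm TaqMan qRT-PCR; GSTA2 vs ACTB/GAPDH/POLR2A; gain/loss fit vs DMSO.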

Read-out in experiment [6]: growth arrest and DNA damage 45 (GADD45G), GADD45G (gene 10912)
Description: LTEA_HepaRG_GADD45G: Life Technologies and Expression Analysis (LTEA) Assay for growth arrest and DNA damage 45 (GADD45G) using HepaRG (AID 2283499). In a few lines:
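Human hepatic HepaRG line treated 48 h with chemicals (eight concentrations, half-log steps from 100 uM); transcript induction or repression of GADD45G scored by qRT-PCR versus DMSO vehicle.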

Read-out in experiment [7]: Glutathione S-transferase M3 (GSTM3), GSTM3 (gene 2947)
Description: LTEA_HepaRG_GSTM3: Life Technologies and Expression Analysis (LTEA) Assay for Glutathione S-transferase M3 (GSTM3) using HepaRG (AID 2283501). An outline of the steps:
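Changes in GSTM3 expression, an oxidative-stress marker, were scored by bidirectional curve fitting against 0.5% DMSO vehicle. Human HepaRG cultures received chemicals for 48 h in duplicate, highest concentration 100 uM with half-log dilutions.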

Read-out in experiment [8]: Heat shock 70 kDa protein 1 (HSPA1A), gene 3303
Description: LTEA_HepaRG_HSPA1A: Life Technologies and Expression Analysis (LTEA) Assay for Heat shock 70 kDa protein 1 (HSPA1A) using HepaRG (AID 2283502). In a few lines: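 Human HepaRG cells in serum-free induction medium were exposed in duplicate for 48 h to 8 half-log concentrations, highest 100 uM, in 0.5% DMSO. HSPA1A mRNA read by TaqMan qRT-PCR, normalized to ACTB, GAPDH, POLR2A, fitted bidirectionally against DMSO.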

Read-out in experiment [9]: Glutamate-cysteine ligase catalytic (GCLC), GCLC (gene 2729)
Briefly: LTEA_HepaRG_GCLC: Life Technologies and Expression Analysis (LTEA) Assay for Glutamate-cysteine ligase catalytic (GCLC) using HepaRG (AID 2283498). An outline of the steps:
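Read-out is GCLC transcript level by Fluidigm-based TaqMan qRT-PCR, normalized to three housekeeping genes and fitted in both directions relative to 0.5% DMSO. Human HepaRG cells received chemicals for 48 h, up to 100 uM.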

Read-out in experiment [10]: Glutamate-cysteine ligase regulatory (GCLM), GCLM (gene 2730)
Description: LTEA_HepaRG_GCLM: Life Technologies and Expression Analysis (LTEA) Assay for Glutamate-cysteine ligase regulatory (GCLM) using HepaRG (AID 2283500). An outline of the steps:
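Differentiated HepaRG cells exposed 48 h in serum-free induction medium to eight half-log concentrations up to 100 uM (0.5% DMSO). GCLM mRNA by TaqMan qRT-PCR, normalized to ACTB, GAPDH and POLR2A; bidirectional fit versus DMSO.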

As for `COc1cccc(-c2ccc(/C=C\CN3CCCCCC3)cc2Cl)c1`, the AC50 (in general, the concentration at which the activity in the assay is half-maximal) is 8.98 µM (active) in [1]; 84.1 µM (active) in experiment [2]; 84.4 µM (active) in experiment [3]; 69.2 µM (active) in [4]; 71 µM (active) in experiment [5]; 45.2 µM (active) in [6]. For the same compound, the AC50 in experiment [7] is 79.1 µM (active); in experiment [8] it was 67.9 µM (active).

For `Cc1[nH]cnc1C[C@H]1CCc2c(C)c3ccccc3n2C1=O`, the compound was called inactive in [1], in experiment [10] and in [7]. The AC50 was 17.1 µM (active) in experiment [2]; 22.6 µM (active) in experiment [4]; 30.5 µM (active) in experiment [5]; 29.7 µM (active) in experiment [9]; 81.1 µM (active) in experiment [6]; 56.9 µM (active) in experiment [8].

On to `CC(C)CCCCCCOC(=O)c1ccc(C(=O)OCCCCCCC(C)C)c(C(=O)OCCCCCCC(C)C)c1`, for which the call in experiment [1], in experiment [2], in experiment [4], in experiment [5], in experiment [9] and in experiment [6] was inactive. Also, the outcome in experiment [7] and in experiment [8] was inactive.

As for `CCN(C(=O)c1cc(C)cc(OC[C@H](C)Nc2ccncc2)c1)C(C)C`, the compound was classed as inactive in experiment [1], in experiment [5], in experiment [10], in [7] and in experiment [8]. In addition, the AC50 in [2] was 2.25 µM (active); in [3], 33.8 µM (active); in [4], 50.5 µM (active); in experiment [6] it was 33.8 µM (active).

Regarding `CC[C@H]1CC[C@H](NCc2cc3c(cc2OC)[C@H]2C[C@H]2C(=O)N3C)[C@H](c2ccccc2)N1`, the AC50 in experiment [1] and in experiment [6] was 50 µM (active) in each case. For the same compound, the compound was called inactive in experiment [2], in [4], in [5], in experiment [9], in experiment [7] and in experiment [8].

Turning to `Cc1ccc(C)c(O)c1`, the call in experiment [1], in experiment [2], in [4], in [5], in experiment [9] and in experiment [6] was inactive. Moreover, the outcome in experiment [10], in experiment [7] and in experiment [8] was inactive.

In the case of `CC(C)CCCCCCCOC(=O)CCCCC(=O)OCCCCCCCC(C)C`, the result in experiment [1], in experiment [2], in experiment [4], in experiment [5], in experiment [9] and in [6] was inactive. Moreover, the outcome in experiment [7] and in [8] was inactive.

`C[C@](N)(Cc1ccc(O)c(O)c1)C(=O)O`: the outcome in experiment [1], in [2], in [4], in experiment [5], in [9] and in experiment [6] was inactive. The outcome in [7] and in [8] was inactive.

In the case of `Clc1nc(Cl)c(Cl)c(Cl)c1Cl`, the outcome in experiment [1], in experiment [2], in [4], in [5], in experiment [9] and in [6] was inactive. Besides, the compound was classed as inactive in experiment [10], in experiment [7] and in experiment [8].

`O=C1CCC(N2C(=O)c3ccccc3C2=O)C(=O)N1` (configuration not stated): the outcome in experiment [1], in experiment [2], in [4], in experiment [5], in experiment [9] and in experiment [6] was inactive. Besides, the outcome in [7] and in [8] was inactive.

In the case of `COc1ccc2sc(C(=O)Nc3nnn[nH]3)c(OC(C)C)c2c1`, the compound was classed as inactive in experiment [1]. Further, the AC50 in [2] was 83.9 µM (active); in experiment [3] it was 1.17 µM (active); in experiment [4], 96.5 µM (active); in [5], 50 µM (active); in experiment [6], 80.8 µM (active); in experiment [7], 76.2 µM (active). Further, the AC50 in [8] is 9.47 µM (active).

Consider `Cn1c(=O)cc(Oc2ccc(F)cc2F)c2cnc(NCC(C)(C)O)nc21`, for which the values for the AC50 in [1] and in experiment [6] were 50 µM (active) and 9.17 µM (active), respectively. For the same compound, the result in experiment [2], in experiment [4], in experiment [5], in [10], in experiment [7] and in [8] was inactive.

Turning to `COCCOCCOCCOC`, the result in [1], in experiment [2], in experiment [4], in experiment [5], in experiment [9] and in [6] was inactive. In addition, the result in [10], in experiment [7] and in [8] was inactive.

For the compound `Fc1ccccc1[C@@H](F)COC1CCC(Nc2ncnc3[nH]ncc23)CC1` (some centres not stated), the call in experiment [1] and in experiment [10] was inactive. In addition, the AC50 was 64 µM (active) in experiment [2]; 23 µM (active) in [3]; 77.1 µM (active) in experiment [4]; 37.5 µM (active) in experiment [5]; 30 µM (active) in experiment [6]; 65.2 µM (active) in experiment [7]. Moreover, the AC50 in [8] is 50 µM (active).

In the case of `O=P(OC(CCl)CCl)(OC(CCl)CCl)OC(CCl)CCl`, the result in experiment [1], in [7] and in [8] was inactive. In addition, the AC50 in experiment [2] was 72.9 µM (active); in experiment [4], 76.9 µM (active); in experiment [5] it was 75.6 µM (active); in experiment [9], 89.5 µM (active); in experiment [6], 94.3 µM (active); in experiment [10], 83.9 µM (active).

In the case of `CC(=O)OCCC(C)C`, the call in experiment [1], in experiment [2], in experiment [4], in experiment [5], in experiment [9] and in experiment [6] was inactive. Also, the outcome in experiment [10], in [7] and in experiment [8] was inactive.

For the compound `CCCCCCCCCCCCc1ccccc1`, the call in experiment [1], in experiment [2], in [4], in experiment [5], in experiment [9] and in experiment [6] was inactive. In addition, the compound was classed as inactive in experiment [7] and in experiment [8].

`C1=CCCC=CCCC=CCC1`: the compound was called inactive in experiment [1], in experiment [2], in experiment [3], in experiment [4], in experiment [5] and in experiment [6]. The outcome in experiment [10], in experiment [7] and in experiment [8] was inactive.

On to `COC(=O)c1c(Cl)c(Cl)c(C(=O)OC)c(Cl)c1Cl`, for which the outcome in experiment [1], in experiment [2], in experiment [4], in experiment [5], in experiment [6] and in [10] was inactive. In addition, the result in experiment [7] and in [8] was inactive.

For `COCCOc1cc2cc(C(=O)NC3CCN(C(C)C)CC3)n(CC(=O)Nc3ccc(Cl)cn3)c2cn1`, the AC50 in experiment [1] is 15.9 µM (active); in experiment [2] it was 34.9 µM (active); in experiment [4], 41.2 µM (active); in [5], 45 µM (active); in [6] it was 45 µM (active); in experiment [7], 45 µM (active).

Consider `O=C(O)CCN(C1(C(=O)NO)CCCC1)S(=O)(=O)c1ccc(Oc2ccc(F)cc2)cc1`, for which the compound was called inactive in experiment [1], in experiment [2], in experiment [4], in experiment [5], in experiment [6] and in [10]. For the same compound, the compound was called inactive in [7] and in [8].

Consider `O=C1OC(=O)C2C3C=CC(C3)C12` (configuration not stated), for which the call in [2], in [3], in [4], in experiment [5], in experiment [6] and in experiment [7] was inactive. For the same compound, the call in [8] was inactive.
